SARS PLP yeast: SARS-CoV PLP inhibition in yeast. Potency, µM (top dose mostly 32.9 µM), for inactives: at the top dose activity, positive = growth rescue, actives largely listed as activators. AID 485353. 0.19% of 330,000 active. S. cerevisiae expressing SARS-CoV PLpro, growth rescue; further: potency means the concentration at half of the fitted maximal effect; 0% is about no effect; nearly all actives have a fitted effect of over 55% in size
Shiga toxin inh: Shiga toxin inhibition. AID 2315. inhibition, % at 38.7 µM. Vero cells, Shiga toxin protein synthesis inhibition reporter. 9.2% of 290,000 active; in the data active means inhibition mostly above about 28%, no sharp cut-off; inactive means mostly below about 43%; further: 0% is about no effect
NS1 inh: blocks influenza NS1 protein function; 0.4% of 270,000 active; Potency, µM (top dose mostly 46.1 µM), inactives show at the highest dose activity, positive = more growth; AID 2326; further: potency means the concentration at half of the fitted maximal effect; actives are rising curves; nearly all actives have a fitted effect of over 50% in size
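Compounds were scored for reversing the slow growth caused by influenza A NS1 in S. cerevisiae, measured by optical density at 600 nm. Assay medium contained 2% galactose at pH 6.0; NS1-free yeast of the same strain were the positive control.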
CHX counter: counter-screen for Shiga toxin inhibitors: cycloheximide protein synthesis inhibition; 12% of 300,000 active; max response, %; AID 2314; cell reporter, cycloheximide protein synthesis inhibition counterscreen; in the data active means max response mostly above about 13%, no sharp cut-off; inactive means mostly below about 14%; further: read at 38.3 µM for the half of the compounds with a filed dose; 0% is about no effect
Pf growth 48h: inhibits P. falciparum growth in the first generation, 48 h; P. falciparum luciferase growth in erythrocytes, 48 h; Potency, µM (top dose mostly 28.7 µM), for the others: at the highest dose activity change, negative = inhibition, actives largely listed as inhibitors; 5.9% of 310,000 active; AID 504832; active means well fitted inhibition curve with a large enough effect; inconclusive means small, poorly fitted or top-dose-only effect, or another doubt; inactive means no such curve, though single readings can be large or run the other way; further: potency means the concentration at half of the fitted maximal effect; on the % scale 0 is the no-effect control and ±100 the full control effect
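Compounds are pin-transferred into medium, infected erythrocytes (2% hematocrit, 0.1% parasitemia final) are added, and plates sit one parasite generation at 37 C in 5% CO2. Detection reagent is then added and luminescence measured.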
Pf growth 96h: inhibits malaria parasite growth, 96 h | 6.9% of 320,000 active | AID 504834 | P. falciparum luciferase reporter growth, 96 h | Potency, µM (doses to about 28.7 µM), for the others: at the highest dose activity change, negative = inhibition, usual class: inhibitors; active means well fitted inhibition curve with a large enough effect; inconclusive means small, poorly fitted or top-dose-only effect, or another doubt; inactive means no such curve, though single readings can be large or run the other way; further: potency means the concentration at half of the fitted maximal effect; on the % scale 0 is the no-effect control and ±100 the full control effect
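P. falciparum expressing integrated firefly luciferase, in erythrocytes at 2% hematocrit, 0.05% parasitemia, incubated with compounds 96 h at 37 C, 5% CO2. Growth inhibition read as loss of luminescence; two-generation exposure targets delayed-death apicoplast inhibitors.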
NS1 inh valid: validation of influenza NS1 protein function inhibitors. influenza NS1 function cell assay, 15-point titration. shares compounds with NS1 inh. activity change, negative = inhibition, % at 32.9 µM. 1,400 tested, under 10 active; further: 0% is about no effect
PR8 titer: influenza NS1 inhibitors: inhibition of influenza A/PR/8/34 replication; virus titer (log TCID50), log10 TCID50 at 5 µM; shares compounds with NS1 inh; MDCK infected influenza A/PR/8/34, virus titer TCID50; active compounds read low; 30% of 95 active; call rule not given here
Numbers without * were called inactive; u = inconclusive; x = no result shown. This is a sample that favours compounds with a hit; in the whole collection about 21% have one here. Unless noted, the call rests on the fitted dose curve.

SMILES	SARS PLP yeast	Shiga toxin inh	NS1 inh	CHX counter	Pf growth 48h	Pf growth 96h	NS1 inh valid	others
CCC(=O)Nc1ccc(Cl)c(NC(=S)NC(=O)c2cc3ccccc3o2)c1	1%	72*	u	52*	17%	-8%	5
O=C(NCCc1nc2ccccc2[nH]1)c1cccc(Br)c1	4%	-3	5%	-2	-8%	7%	x
O=C(NCc1ccc2[nH]c3c(c2c1)CCCC3)c1ccc(S(=O)(=O)N2CCCC2)cc1	1%	-15	13µM*	1	0%	13µM*	7	PR8 titer=7*
Cc1cc2cc(CNC(=O)c3cccc([N+](=O)[O-])c3)ccc2[nH]1	1%	-11	14µM*	0	-6%	-17%	1
COc1ccccc1C(C[N+](=O)[O-])c1c(N)n(C)c(=O)n(C)c1=O (stereo not drawn)	-20%	-23	-68%	-3	u	u	x
O=C(NCc1ccco1)C(c1ccc(F)cc1)N(C(=O)Cc1cccs1)c1cccnc1 (stereo not drawn)	-1%	-14	2%	-2	-41%	18%	x
CCCc1ccc(C(=O)O/N=C(\N)c2ccccn2)cc1	-14%	-25	-105%	-2	-65%	u	x
CCOc1ccc(CCNC(=O)Cc2nn[nH]n2)cc1OCC	-2%	-4	u	-2	-8%	18%	9
N/C(=N\c1nc2ccccc2o1)NC(=O)c1cccc(Br)c1	0%	1	-3%	35	40%	58%	x
C[C@@H](C(=O)Nc1nc2ccccc2s1)N1C(=O)C2CC=CCC2C1=O (stereo partly drawn)	0%	22	x	17	10%	33%	x
COc1cc2c(cc1OC)CN(CC(=O)Nc1ccc(S(=O)(=O)N(C)C)cc1)CC2	0%	2	x	-2	-27%	u	x
CCN1CCN(Cc2ccc(NC(=O)c3ccc(C)c(NC(=O)C[C@@H]4NC(=O)[C@H](Cc5ccccc5)NC4=O)c3)cc2C(F)(F)F)CC1	8%	23	-4%	-6	u	u	x
CCOC(=O)N1CCN(C(=O)CCC(=O)N2CCOc3ccc(C)cc32)CC1	7%	-33	5.6µM*	13	u	u	-7
CC(C)C[C@H]1C(=O)N2CCCC2[C@]2(O)O[C@](NC(=O)[C@@H]3C=C4c5cccc6[nH]c(Br)c(c56)C[C@H]4N(C)C3)(C(C)C)C(=O)N12 (stereo partly drawn)	x	x	5.6µM*	x	3.4µM*	u	u
Cc1ccc(NC(=O)c2cc(NC(=O)C3CC=CCC3C(=O)O)ccc2N2CCOCC2)cc1 (stereo not drawn)	-1%	-12	7.9µM*	-3	-2%	11%	23
CCSc1nc2ccccc2n1CC(=O)O	0%	-11	8%	-1	-4%	u	x
CC(=O)c1ccc(S(=O)(=O)N2CCc3ccccc3C2)cc1	22%	x	-3%	1	13%	u	x
Oc1ccc(Nc2nc(-c3ccc(O)cc3)cs2)cc1	7%	80*	2.8µM*	54*	-50%	-23%	10
CSc1ccccc1C(=O)N1CCN(c2ncccn2)CC1	1%	1	x	0	-1%	36%	x
O=C(N/N=C/c1cccc([N+](=O)[O-])c1)c1cc(-c2ccc3c4c(cccc24)CC3)n[nH]1	-5%	1	u	-3	0%	u	-21
COc1ccc(CCNC(=O)c2cc(C3CC3)nc3c2cnn3C(C)C)cc1	2%	x	x	x	u	u	x
CCOC(=O)NC(=O)CSc1nnc(C2CC2)n1Cc1ccco1	1%	-5	x	-1	15%	9%	x
Cc1nn(Cc2ccccc2Cl)c(Cl)c1C(=O)OCC(=O)NC(=O)NC1CCCCC1	-3%	3	22µM*	-1	7%	-6%	-29
COc1ccccc1N1CCN(C/C(O)=C(\C#N)c2nc(-c3ccccc3)cs2)CC1	4%	-1	u	9	-3%	u	x
CC(Nc1nc(-c2cccc(Br)c2)cs1)c1nc2cc(Cl)c(N3CCCCC3)cc2n1CCOCCO (stereo not drawn)	12%	25	10µM*	7	u	u	-9
SMILES	SARS PLP yeast	Shiga toxin inh	NS1 inh	CHX counter	Pf growth 48h	Pf growth 96h	NS1 inh valid	others
CCC(C(=O)Nc1ccc(C(=O)O)cc1NC(=O)C(CC)c1ccccc1)c1ccccc1 (stereo not drawn)	9%	10	11µM*	1	-7%	2%	6
O=C(N/N=C/c1cn(Cc2ccccc2)c2ccccc12)c1cc(O)cc(O)c1	4%	-8	14µM*	-3	u	u	-2
CC(C)Sc1nnc([C@@H](N)Cc2ccccc2)o1	10%	35	u	43*	51%	88%	-3
Cc1c(N=C2N=C(NC(=O)c3cccs3)c3ccccc32)c(=O)n(-c2ccccc2)n1C	1%	24	x	23	-23%	15%	x
COc1ccc(/C=N/NS(=O)(=O)c2ccccc2)cc1OC(=O)c1ccc(C)cc1	3%	-10	8.9µM*	-1	35%	67%	-5
Cn1cc(C(=O)N2CCN(C(=O)c3ccco3)CC2)c2c3ccccc3n(C)c2c1=O	1%	-27	4µM*	-1	6%	0%	-7
COc1ccc(OC)c(S(=O)(=O)N(C)CC(=O)O)c1	1%	-18	1.8µM*	-6	2%	x	4
CS(=O)(=O)N1CC(C(=O)NC2CCCC2)Oc2ccc(Cl)cc21 (stereo not drawn)	1%	-7	-4%	-3	u	39%	x
C[C@@H]1O[C@@H](OC[C@@H]2O[C@H](Oc3c(-c4ccc(O)cc4)oc4cc(O)cc(O)c4c3=O)[C@@H](O)[C@H](O)[C@H]2O)[C@H](O)[C@H](O)[C@H]1O	-9%	x	x	x	x	x	x
O=[N+]([O-])c1ccccc1S(=O)(=O)Oc1ccccc1/C=N/n1cnnc1	10%	-9	20µM*	-1	-20%	1.9µM*	-30
c1ccc2c(c1)nc(N1CCCCCC1)c1ccccc12	-2%	4	-7%	-3	u	-13%	x
CCOc1cc(Cl)c(NC(=O)c2ccco2)cc1OCC	-10%	6	-6%	-2	-1%	26%	x
O=C(COc1ccc(Br)cc1)NCc1ccccn1	-2%	9	-3%	-3	x	23%	x
COC(=O)c1ccc(Nc2ncnc3c2cnn3-c2cccc(C)c2)cc1	3%	9	-3%	10	7%	u	x

Screening results as filed in PubChem BioAssay.
